Among all 360,000 compounds or so, about 1,700 (0.47%) were called active. About 2% were inconclusive and are not listed. Calls come from the whole dose curve; as a rule, active = well fitted inhibition curve with a large enough effect; inconclusive = small, poorly fitted or top-dose-only effect; inactive = no such curve, though single readings can be large or run the other way. What follows is part of a selection rich in actives, with near analogues and random picks from the rest. A call without a number means that no potency is given here.
These compounds were tested against Bifunctional 3'-5' exonuclease/ATP-dependent helicase WRN (Homo sapiens) (UniProt Q14191) (assay: qHTS for Inhibitors of WRN Helicase). Details: WRN helicase unwinding, fluorescent forked duplex, kinetic; series mostly up to 114 µM.
Excerpt: Inhibition of DNA repair is proposed as a strategy for combating cancer. Synthetic lethality is an approach that exploits preexisting DNA repair deficiencies in certain tumors to develop inhibitors of DNA repair pathways that compensate for the tumor-associated DNA repair deficiency. Because helicases play critical roles in the DNA damage response and in DNA repair, particularly in actively dividing and replicating cells, characterization of synthetic lethal relationships of DNA helicases may be of value in developing improved anticancer treatment strategies; moreover, small molecules that specifically target a given DNA helicase may be useful for understanding its role in cellular nucleic acid metabolism. The goal of this project is to identify small molecule, non-covalent chemical inhibitors of the Werner syndrome (WS) helicase (WRN), which plays an important role in cell proliferation, the replication stress response, and DNA repair. […] The WRN gene product that is defective in the chromosomal instability disorder has DNA helicase and exonuclease activities and interacts with a number of nuclear proteins to maintain genomic stability. We will employ an optimized high-throughput screening assay that utilizes a fluorescence intensity modulation scheme with a fluorophore and quencher positioned near one another within a duplex deoxyoligonucleotide that contains a single forked structure. After a high-throughput screen of the ~350,000-member Molecular Libraries Small Molecule Repository (MLSMR) collection, followed by data analysis and hit selection, a panel of confirmatory, as well as secondary and ternary, assays will be employed to identify high-confidence WRN inhibitors. Structure-activity relationships will be investigated for the top candidate inhibitor series through medchem expansion. These are the results of the primary screening campaign against the MLSMR. NIH Chemical Genomics Center [NCGC] NIH Molecular Libraries Probe Centers Network [MLPCN] MLPCN Grant: MH096530 Assay Submitter (PI): Robert Brosh, National Institute of Aging
Three muL of reagents (buffer in columns 3 and 4 as negative controls; WRN at 20 nM final concentration in columns 1 and 2 as positive controls; columns 5-48 as test reactions) will be dispensed into a 1536-well Greiner black plate via solenoid-valve based nanoliter dispensers. Compounds (23 nL each in columns 5-48) and control (23 nL each in column 2 as dose-response) will be transferred via a Kalypsys pintool equipped with a 1536-pin array. Plates will be incubated for 15 min at room temperature, and then 1 µL of substrate (100 nM forked duplex oligonucleotide and 2 mM ATP final concentrations) will be added to start reaction, and plate will be transferred into a ViewLux high-throughput CCD imager where reaction progress is measured in kinetic mode using standard red-fluorescence optics (excitation filter 525 nm, emission filter 598 nm).
Note: nearly all actives have a fitted effect of over 55% in size.
Potency is the fitted concentration of half-maximal effect.

Bifunctional 3'-5' exonuclease/ATP-dependent helicase WRN (Homo sapiens), sequence (Q14191 whole entry, looked up): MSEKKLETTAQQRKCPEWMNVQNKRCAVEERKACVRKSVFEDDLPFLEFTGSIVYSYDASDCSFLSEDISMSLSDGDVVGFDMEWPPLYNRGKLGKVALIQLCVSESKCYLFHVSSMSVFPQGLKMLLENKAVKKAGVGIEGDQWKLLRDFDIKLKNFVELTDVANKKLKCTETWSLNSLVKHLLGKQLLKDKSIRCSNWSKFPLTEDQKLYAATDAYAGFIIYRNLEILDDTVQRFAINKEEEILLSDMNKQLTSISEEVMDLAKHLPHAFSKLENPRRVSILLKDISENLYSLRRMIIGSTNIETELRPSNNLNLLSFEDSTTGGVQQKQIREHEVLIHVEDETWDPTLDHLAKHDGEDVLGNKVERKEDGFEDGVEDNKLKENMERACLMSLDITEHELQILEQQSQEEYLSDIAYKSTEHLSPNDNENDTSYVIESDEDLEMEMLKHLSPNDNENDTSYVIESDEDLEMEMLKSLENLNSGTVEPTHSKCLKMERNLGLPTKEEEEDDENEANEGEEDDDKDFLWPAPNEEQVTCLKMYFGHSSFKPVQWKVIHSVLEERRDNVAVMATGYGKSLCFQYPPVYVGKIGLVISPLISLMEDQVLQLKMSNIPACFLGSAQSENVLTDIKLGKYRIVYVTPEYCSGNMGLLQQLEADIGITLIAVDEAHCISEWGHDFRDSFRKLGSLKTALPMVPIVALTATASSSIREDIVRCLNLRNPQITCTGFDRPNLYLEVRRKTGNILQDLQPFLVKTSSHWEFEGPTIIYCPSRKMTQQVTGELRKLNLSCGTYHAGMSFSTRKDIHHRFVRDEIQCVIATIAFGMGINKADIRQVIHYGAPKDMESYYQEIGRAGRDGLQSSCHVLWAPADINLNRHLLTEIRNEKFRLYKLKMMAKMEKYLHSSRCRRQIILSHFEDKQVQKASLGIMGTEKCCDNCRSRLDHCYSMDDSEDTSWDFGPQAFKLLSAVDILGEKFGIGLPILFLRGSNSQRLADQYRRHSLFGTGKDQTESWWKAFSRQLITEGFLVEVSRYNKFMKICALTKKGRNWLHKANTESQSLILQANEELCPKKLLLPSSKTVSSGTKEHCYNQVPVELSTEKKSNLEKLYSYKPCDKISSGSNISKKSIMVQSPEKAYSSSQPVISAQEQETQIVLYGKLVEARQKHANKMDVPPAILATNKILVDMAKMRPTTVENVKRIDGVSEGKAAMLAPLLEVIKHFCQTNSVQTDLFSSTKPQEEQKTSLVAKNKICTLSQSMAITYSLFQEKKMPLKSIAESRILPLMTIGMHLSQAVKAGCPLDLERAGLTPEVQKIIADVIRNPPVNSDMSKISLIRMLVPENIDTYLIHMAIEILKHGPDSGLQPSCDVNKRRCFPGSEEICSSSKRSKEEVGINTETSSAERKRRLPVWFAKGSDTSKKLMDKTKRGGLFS

| SMILES | Potency |
| --- | --- |
| CN1CCN(C(=O)c2ccc(-c3cc4nc(NCc5cccnc5)n(C)c(=O)c4s3)cc2)CC1 | inactive |
| Cc1ccccc1NC(=O)Cn1c(=O)n(CC2CCCO2)c(=O)c2ccccc21 (configuration not stated) | inactive |
| COc1ccc([C@H]2CC(=O)C[C@@H](CCn3cc(CC4CCCC4)nn3)O2)cc1 | inactive |
| CCCCC(NS(=O)(=O)c1ccc(C)cc1)C(=O)Oc1ccc2c3c(c(=O)oc2c1)CCC3 (configuration not stated) | inactive |
| C#CCOCCOCCOCCNc1nc(N2CCN(C(=O)[C@H](CCC(=O)O)n3cc(C(N)CO)nn3)CC2)nc(N2CCN(C(=O)[C@H](Cc3ccc(O)cc3)n3cc(C(N)[C@H](C)CC)nn3)CC2)n1 (some centres not stated) | inactive |
| CN(CCOc1ccc(CC2SC(=O)NC2=O)cc1)c1ccccn1 (configuration not stated) | inactive |
| COC(=O)c1ccc(NCc2cc(O)ccc2O)cc1 | 79.4 µM (active) |
| COc1ccc(NC(=O)C(c2ccncc2)n2c(=O)c(-c3cc4ccccc4[nH]3)nc3ccccc32)cc1 (configuration not stated) | inactive |
| C#CCOCCOCCOCCNc1nc(N2CCN(C(=O)[C@H](CO)n3cc([C@@H](N)C(C)C)nn3)CC2)nc(N2CCN(C(=O)[C@H](CCC(=O)O)n3cc([C@@H](N)[C@H](C)CC)nn3)CC2)n1 | inactive |
| C=CC(=O)Nc1ccc(Nc2ccnc(Nc3ccc(N4CCN(C)CC4)cc3)n2)cc1 | 50.1 µM (active) |
| O=C1c2cccc3cccc(c23)C(=O)N1CCCCCc1n[nH]c(=S)o1 | 100 µM (active) |
| CCC(C)CN1C(=O)CSCC1(C)C(=O)NCc1ccccc1 (configuration not stated) | inactive |
| CCc1ccc(N(CC(=O)NCc2cccnc2)S(=O)(=O)c2ccccc2)cc1 | inactive |
| COc1ccc(C(C)=O)cc1COC(=O)Cn1cnc2ccccc2c1=O | inactive |
| Cc1ccc(S(=O)(=O)NC[C@H]2O[C@@H](n3cnc4c(N)ncnc43)[C@H](O)[C@@H]2O)s1 | inactive |
| CCC1(c2ccccc2)NC(=O)N(CC(=O)Nc2ccccc2C(=O)NC2CCCC2)C1=O (configuration not stated) | inactive |
| O=C(CSc1nnc(-c2ccncc2)o1)NCc1ccc(Cl)cc1 | inactive |
| CC(C)C[C@H]1CN([C@@H](Cc2ccccc2)CN2CCC[C@@H]2CN2C(=O)C(=O)NC[C@@H]2Cc2ccc(O)cc2)C(=O)C(=O)N1CCc1ccccc1 | inactive |
| Cc1c(CC(=O)N2CCN(C(=O)C3COc4ccccc4O3)CC2)c(=O)oc2c(O)c(O)ccc12 (configuration not stated) | 10 µM (active) |
| Cc1cccc(CN2CCN(C3CN(Cc4cn(Cc5cc(C)cc(C)c5)nn4)S(=O)(=O)C3)CC2)c1 (configuration not stated) | inactive |
| CCCCCc1c(-c2ccc(OC)c(OC)c2)ncn1CCc1ccccc1OC | inactive |
| CC(=O)Nc1nc(N(C)C)nc(N(C)C)n1 | inactive |
| c1ccc(Cc2c(-c3ccco3)nc3c4ccccc4ccn23)cc1 | inactive |
| N#Cc1c(-c2cccs2)nc(SCC(=O)c2ccc(Br)cc2)[nH]c1=O | 50.1 µM (active) |

| SMILES | Potency |
| --- | --- |
| Cc1[nH]c2ccccc2c1C(=O)c1cc([C@H](NC(=O)OC(C)(C)C)C(C)C)sc1N | inactive |
| CS(=O)(=O)N1CCCCC1c1cc(C(=O)NCc2ccccc2)no1 (configuration not stated) | inactive |
| FC(F)(F)C1CCCN(c2nsc3ccccc23)C1 (configuration not stated) | 22.4 µM (active) |
| CC(C)(C)c1cc[n+](-c2[nH]c(=O)sc2/C=N/N=C(\[O-])c2ccccc2)cc1 | inactive |
| CSc1nc(-c2ccco2)nn1C(=O)c1ccccc1Cl | inactive |
| Cc1cc(C)c(S(=O)(=O)N2C=CC(C(F)(F)F)=NCC2)c(C)c1 | inactive |
| O=c1ccc2c(-c3ccccc3S(=O)(=O)O)c3ccc(O)c(O)c3oc-2c1O | 0.212 µM (active) |
| O=c1[nH]oc(O)c1-c1ncc(C(F)(F)F)cc1Cl | inactive |
| CCCCN(C=O)c1c(CC)nc2c(OCc3ccccc3C(=O)OC)cccn12 | inactive |
| O=C(c1cccnc1)N(c1cc2sc(=O)oc2c2ccccc12)S(=O)(=O)c1ccccc1 | 20 µM (active) |
| O=C(/C=C/c1cccs1)NCc1cccnc1 | inactive |
| C[N+](C)(CCCCCC[N+](C)(C)CCCN1C(=O)c2cccc3cccc(c23)C1=O)CCCN1C(=O)c2cccc3cccc(c23)C1=O | 44.7 µM (active) |
| O=C(c1ccccc1)c1ccc(OC(=O)N2CCCC2)cc1 | inactive |
| C#CCOCCOCCOCCNc1nc(N2CCN(C(=O)[C@H](CCCCN)n3cc([C@@H](N)C(C)CC)nn3)CC2)nc(N2CCN(C(=O)[C@H](Cc3ccc(O)cc3)n3cc([C@@H](N)C(C)CC)nn3)CC2)n1 (some centres not stated) | inactive |
| O=C(c1cccnc1)N(Cc1ccccc1)C(=O)c1cccnc1 | inactive |
| Cc1cccc(C(=O)NNC(=O)CSc2nnc(C(C)C)n2C)c1 | inactive |
| Cc1cc(C)c2c(=O)[nH]c(SCC(=O)Nc3ccc(Br)cc3)nc2n1 | inactive |
| C[C@H](NC(=O)c1nc[nH]c1C(=O)N[C@@H](C)C(=O)OC(C)(C)C)C(=O)OC(C)(C)C | inactive |
| CC(=O)Nc1ccc(Nc2c([N+](=O)[O-])cc(S(C)(=O)=O)cc2[N+](=O)[O-])cc1 | inactive |
| CN(C(=O)COC(=O)c1cc(-c2ccco2)nc2ccccc12)C1CCS(=O)(=O)C1 (configuration not stated) | 31.6 µM (active) |
| COC(=O)[C@@]1(Cc2ccc(OC)cc2)[C@H]2c3cc(C(=O)N4CCCC4)n(Cc4ccc(OC(F)(F)F)cc4)c3C[C@H]2CN1C(=O)c1ccccc1 | inactive |
| Cc1cc(C)c(S(=O)(=O)c2ccccc2)c(OC(=O)c2c(F)cccc2Cl)n1 | inactive |
| CCCCn1c(N)c(N(CCOC)C(=O)c2sc3ccccc3c2Cl)c(=O)[nH]c1=O | inactive |

— PubChem BioAssay AID651768 (National Center for Advancing Translational Sciences (NCATS), 2012)
